Screens: PubChem, Small Molecule Screening Facility, UW Madison
RMI FANCM FP: blocks RMI1/RMI2 complex binding to FANCM MM2 peptide; Fluorescence polarization, RMI core complex with F-MM2 peptide; active compounds read low; FP signal (polarization) at 33 µM; hit rate 0.58% among 70,000; AID 1159607; in the data active = FP signal below about 40
Starred values were filed as active, the others as inactive; ! = not confirmed by another sample. This is one part of a sample in which hits are shown more often than they occur.

For Cc1onc(-c2ccccc2)c1C(=O)NC1C(=O)N2[C@@H]1SC(C)(C)[C@@H]2C(=O)O (some centres undefined) the results were RMI FANCM FP 9*.
For O=C(NCCOc1ccc2nnc(-c3ccccc3Cl)n2n1)Nc1ccc(F)cc1F the results were RMI FANCM FP 71.
For Cc1ccc(S(=O)(=O)NCCOc2ccc3c(c2)OCO3)s1 the results were RMI FANCM FP 60.
Screening Cc1cc(F)ccc1S(=O)(=O)ON1C(=O)c2ccccc2C1=O returned RMI FANCM FP 27*.
`Cc1cc(NC(=O)c2cccs2)n(-c2ncnc3c2cnn3-c2ccc(Cl)cc2)n1` gave RMI FANCM FP 38.
O=C(NCCN1CCN(c2ccccc2F)CC1)C(=O)NCc1cccs1 was read as RMI FANCM FP 64.
Screening O=C(Cc1ccccc1)N(Cc1cccnc1)c1nc2cc3c(cc2s1)OCCO3 returned RMI FANCM FP 63.
COc1ccc2nc(-c3ccc(F)c(NC(=O)c4ccccc4C)c3)cn2n1 was read as RMI FANCM FP 98.
Screening Oc1cc(N=Nc2ccc(SC(F)F)cc2)c2ccccc2c1 returned RMI FANCM FP 55.
Screening CN1CCN(C(CNS(=O)(=O)c2ccc(F)cc2F)c2ccc3c(c2)CCCN3C)CC1 (centres undefined) returned RMI FANCM FP 66.
`O=C(CCN1C(=O)/C(=C\c2ccccc2F)SC1=S)N1CCN(c2ccccc2)CC1` gave RMI FANCM FP 59.
COCCNC(=O)Cc1cn(Cc2ccc(F)cc2)c2ccccc12 was read as RMI FANCM FP 65.
For CSc1nnc(Sc2ncc([N+](=O)[O-])s2)s1 the results were RMI FANCM FP 2*.
O=C(OCC(O)CO)c1ccccc1Nc1ccnc2cc(Cl)ccc12 (centres undefined) was read as RMI FANCM FP -4*!.
`O=C(NCCn1nc(-c2ccco2)ccc1=O)c1ccc2c(c1)OCO2` gave RMI FANCM FP 58.
For O=C(CC1CCCCN1S(=O)(=O)c1ccc(F)cc1)NCc1ccccc1Cl (centres undefined) the results were RMI FANCM FP 71.
Cc1cc(-c2ccccn2)c(-c2cc(Cl)cc(Cl)c2)[nH]1 was read as RMI FANCM FP 32*.
O=Cc1cnc2ccccc2n1 was read as RMI FANCM FP 59.
For CC1CCN(S(=O)(=O)c2ccc(C(=O)Nc3cccc(Cl)c3Cl)cc2)CC1 the results were RMI FANCM FP 80.
`Cc1nc(-c2cccnc2)sc1-c1ccc(SCC(=O)Nc2ccc(F)c(F)c2)nn1` gave RMI FANCM FP 94.
COC(=O)c1ccc2nc(NC(=O)c3cccc(C(F)(F)F)c3)sc2c1 was read as RMI FANCM FP 65.
Cc1cccc(C(=O)O)c1O was read as RMI FANCM FP 60.
For Cc1ccc(C(=O)NN2C(=O)/C(=C/c3ccc(N(C)C)cc3)SC2=S)cc1 the results were RMI FANCM FP 104.
Nc1ncncc1-c1ccc(Cl)cc1 was read as RMI FANCM FP 49.
For Cc1ccc(/C=N\NC(=O)CNC(=O)c2ccccc2C(F)(F)F)o1 the results were RMI FANCM FP 63.
O=C(c1ccco1)N1CCCc2ccc(NS(=O)(=O)c3ccccc3[N+](=O)[O-])cc21 was read as RMI FANCM FP 59.
Screening CC(C)(Oc1ccc(Cl)cc1)C(=O)NCCn1ncc2c(=O)n(Cc3ccc(Br)cc3)cnc21 returned RMI FANCM FP 67.
`COc1ccc(-c2noc(CSc3nc4ccsc4c(=O)n3C)n2)cc1` gave RMI FANCM FP 73.
For N#Cc1cc2ccccc2oc1=O the results were RMI FANCM FP 60.
CCC(O)c1nc2ccccc2n1CCOc1cccc(OC)c1 (centres undefined) was read as RMI FANCM FP 62.
Screening COc1ccc(-c2cc(-c3ccc(C)c(C)c3)nc(SCC(=O)NCc3ccc4c(c3)OCO4)c2C#N)cc1OC returned RMI FANCM FP 104.
For Cc1cc(=O)[nH]c(-n2nc(C)c(CCC(=O)O)c2C)n1 the results were RMI FANCM FP 72.
`O=C(NC(=S)Nc1ccc(Oc2ccccc2)cc1)c1ccco1` gave RMI FANCM FP 59.
`O=C(Cn1cnc2ccccc21)N1CCOCC1` gave RMI FANCM FP 58.
CN1c2ccccc2C(=O)/C(=N/Nc2ccccc2Cl)S1(=O)=O was read as RMI FANCM FP -6*.
`CSc1cccc(C(=O)Nc2nnc(-c3cc(C)ccc3C)o2)c1` gave RMI FANCM FP 52.
CC(C)c1cc(=O)[nH]c(-n2nc(-c3cccs3)cc2NC(=O)c2cccs2)n1 was read as RMI FANCM FP 75.
Screening O=C(NCCCN1CCN(c2ccccc2)CC1)C(=O)Nc1ccccc1 returned RMI FANCM FP 62.
`CC(C)N1CCc2c(sc(NC(=O)c3ccc(Cl)s3)c2-c2nc3ccccc3s2)C1` gave RMI FANCM FP -19*.
`O=C1C(=Cc2ccc(-c3ccc(C(F)(F)F)cc3[N+](=O)[O-])o2)C(=O)c2ccccc21` gave RMI FANCM FP 59.
